The structures appear in SMILES notation. Out of some 420,000 compounds screened, about 50,000 (12%) were called active. Entries that show only a call come without a potency. Another 26% or so got no clear call; they are omitted. Calls come from the whole dose curve; as a rule, active = well fitted inhibition curve with a large enough effect; inconclusive = small, poorly fitted or top-dose-only effect; inactive = flat fitted curve, though single readings scatter. Many of the other results were omitted from the sample, so actives are more common in it than they were.
Potency is the fitted concentration of half-maximal effect.

This test in a line: qHTS for Inhibitors of human tyrosyl-DNA phosphodiesterase 1 (TDP1): qHTS in cells in presence of CPT. Note: nearly all actives have a fitted effect of over 55% in size. The settings on record: chicken DT40 Tdp1-/-;hTDP1 cells + 20 nM CPT, ATP luminescence, 48 h; series mostly up to 46.2 µM. Summed up:
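Cell growth measured by CellTiter-Glo luminescence after a minimum 48 h, 37 C compound exposure with 20 nM CPT in Tdp1-knockout DT40 cells stably expressing hTDP1, seeded 400/well; qHTS titration format.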
As for `COc1ccc(NC(=O)CN(C)C(=O)c2cc(C)oc2C)cc1`, the Potency result was “inactive”.
On to `Brc1ccccc1/C=N/Nc1nc2ccccc2o1`, for which the Potency result was “inactive”.
Turning to `CCc1ccc(OC(C)C(=O)Nc2ccc(S(=O)(=O)Nc3cc(C)on3)cc2)cc1` (stereo not drawn), the Potency result is “inactive”.
Still for that read-out and setting: the same measure for `CCOC(=O)C1CCN(Cc2c(C(=O)N3CCOCC3)nc3c(C)cccn23)CC1`: “inactive”.
As to `COC(=O)c1scc(S(=O)(=O)C(C)(C)C)c1-n1cccc1`, the Potency result is “inactive”.
Same read-out and setting: the same measure for `CC1(c2ccc3ccccc3c2)NC(=O)N(CC(N)=O)C1=O` (stereo not drawn): “inactive”; for `O=C1N(c2ccccc2)C(=Nc2ccccc2)SC12CC2`: “inactive”.
Same read-out and setting: the same measure for `COCCn1c(CN2CCC(Cc3ccccc3)CC2)nc2c1c(=O)n(C)c(=O)n2C`: 8.2 µM (active); for `Cc1ccc(NC(=O)c2csc3c2CCCC3)cc1`: “inactive”; for `CN(CC(=O)Nc1ccc(Cl)cc1)C(=O)CNC(=O)c1ccc2ccccc2c1`: “inactive”.
Regarding `S=c1[nH]nc(-c2cccnc2)n1/N=C/C(Cl)=C\c1ccccc1`, the Potency is 20.6 µM (active).
`CCOc1ccc(OCC(=O)OC(C)C(=O)NC2CCCCC2C)cc1` (stereo not drawn): the Potency result is “inactive”.
On the same count and under the same terms, with `O=C(NCc1ccccc1)C(=O)NCC(c1ccco1)S(=O)(=O)c1ccc(Cl)cc1` (stereo not drawn) the figure was 23.1 µM (active).
Still for that read-out and setting: the same measure for `COc1cc(OC)cc(C(=O)Nc2ccc(S(=O)(=O)Nc3cc(C)on3)cc2)c1`: “inactive”.
The same measure, in the same setting: with `CCOCCc1nn2c(=O)cc(CSCC(=O)Nc3cccc(C)c3C)nc2s1` the entry was “inactive”; with `COC(=O)CC1=NN(c2ccccc2)C(=O)C1`, “inactive”.
Turning to `COc1ccc(C)cc1N1C(=O)[C@@H]2C[C@H]1CN2Cc1cccc(OC)c1O`, the activity change, negative = growth inhibition was -12.7% [at 9.04 µM] (inactive).
Turning to `CCN1C(=NCC(C)C)N[C@@H](CCc2ccccc2)[C@H](C(=O)NCC(C)C)[C@H]1C`, the Potency was 13 µM (active).
The same measure, in the same setting: with `N#Cc1ccc(-c2ccc3nccn3c2)cc1` the entry was “inactive”.
Take `COCCN(Cc1cc2cc3c(cc2nc1Cl)OCO3)C(=O)c1cccc(C)c1`: the Potency was 7.31 µM (active).
Still for that read-out and setting: the same measure for `O=C(NN=Cc1ccc2c(c1)CCC2)c1ccccc1O`: “inactive”.
For the compound `CC(C)(C)NC(=O)C(c1ccc(Cl)cc1)N(CCO)C(=O)c1snc(C(N)=O)c1N` (stereo not drawn), the Potency was 13 µM (active).
In the case of `CCCC(=O)Nc1ccc2c(c1)nc(CCNC(=O)c1ccco1)n2C`, the Potency entry was “inactive”.
As to `O=C(c1ccc2c(=O)n(Cc3ccco3)c(=S)[nH]c2c1)N1CCCC1`, the Potency result is “inactive”.
Still for that read-out and setting: with `CN(C)S(=O)(=O)c1cccc(C(=O)Nc2cccnc2)c1` the entry was “inactive”; with `C1CC1Cc1noc(CN2CCN(CC3CC3)CC2)n1`, “inactive”; with `COCCCn1c(C(=O)NC2CCCCC2)cc2c(=O)n3cccc(C)c3nc21`, 18.4 µM (active).
Still for that read-out and setting: with `CCCCOC(=O)CNc1nnc(SCC(=O)OCC)[nH]c1=O` the figure was 10.3 µM (active).

The values above are taken from PubChem BioAssay AID686979 (National Center for Advancing Translational Sciences (NCATS), 2013).
